The results in this text go back to PubChem BioAssay (NCATS).

Results filed as inconclusive are left out. A call without a number means that no potency is given here. Activity calls are given as the source filed them. Calls come from the whole dose curve; as a rule, active = well fitted inhibition curve with a large enough effect; inconclusive = small, poorly fitted or top-dose-only effect; inactive = flat fitted curve, though single readings scatter.
Potency is the fitted concentration of half-maximal effect.

This test is described as follows: P-glycoprotein substrates identified in KB-8-5-11 adenocarcinoma cell line, qHTS therapeutic library screen (AID 1346987). Note: nearly all actives have a fitted effect of over 65% in size. The note with it: KB-8-5-11 (P-gp overexpressing) viability, CellTiter-Glo, 72 h; series mostly up to 44.5 µM. The method, boiled down: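 Steps: plate 500 KB-8-5-11 cells/well in DMEM + 10% FCS (colchicine removed); pin compounds in dose-response; incubate 72 h, 37 degree C, 5% CO2; add CellTiter-Glo, 5 min; read luminescence.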
On the technique in general: qHTS replaces the single test concentration by a dilution series.
Turning to `CC(C)S(=O)(=O)NC[C@H](C)c1ccc(NC(=O)c2cc(F)cc(F)c2)cc1`, the Potency entry was “inactive”.
Consider `CC1(C)CCCC2(C)C(CO)C(CO)=CCC12` (centres undefined), for which the Potency entry is “inactive”.
Regarding `COc1cc2c(cc1OC)N1C(=O)C[C@]34C=CCN5CC[C@@H]2[C@@H](CC3)[C@]514`, the Potency entry was “inactive”.
As for `C/C=C(\C)C(=O)OCC1OC(OC2OC(COC(=O)/C(C)=C/C)C(OC3OC(CO)C(OC(=O)/C(C)=C/C)C(OC(=O)/C(C)=C/C)C3O)C(O)C2O)C(O)C(O)C1OC1OC(CO)C(OC(=O)/C(C)=C/C)C(OC(=O)/C(C)=C/C)C1O` (centres undefined), the activity change, negative = cytotoxicity is 8.2% [at 9.29 µM] (inactive).
`C/C=C/C=C/C=C/C(=O)OC1C=C(C=O)C(O)(C(=O)O)C2(C)CCCC(C)(C)C12` (centres undefined): the Potency result was “inactive”.
With `C/C1=C\C[C@]2(C)C(=O)C(O)=C([C@H](C)CO)[C@H]2C/C=C(\C)[C@@H](O)CC/C(C)=C/CC1`, the Potency result was “inactive”.
For the molecule `COc1ccc([C@H]2CNC(=O)C2)cc1OC1CCCC1`, the Potency result was “inactive”.
On to `C[C@@H]1O[C@@H](O[C@H]2[C@H](O)[C@@H](O)[C@H](OC3CCC4(C)C5CCC(C)(C(CO)OC6OC(CO)C(O)C(O)C6O)CC5=CCC4C3(C)C)O[C@@H]2CO)[C@H](O)[C@H](O)[C@H]1O` (some centres undefined), for which the Potency entry was “inactive”.
`CN1CCC(Nc2nc(Nc3ccc(Oc4ccccc4)cc3)c3c(=O)[nH]cc(Br)c3n2)CC1`: the Potency was 4.61 µM (active).
